Source: the supplement of paper PMC10981050

These compounds were tested on OCI-AML2 (assay: cell viability relative to vehicle control; higher = less cytotoxic). Conditions: 10 µM; SRSF2 genotype: P95H/wt.
Summary of the method: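 Mutant clones made by CRISPR editing and their isogenic wild-type counterparts, from four leukaemia lines, were exposed to a single 10 µM dose of each library compound for 48 h. The supernatant was then removed and CellTiter-Glo luminescence was read. Viability was reported as percent of the on-plate vehicle control.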

Structure (SMILES) | cell viability [%]
O=C(Nc1c[nH]nc1-c1nc2ccc(CN3CCOCC3)cc2[nH]1)NC1CC1 | 2.98
Nc1ccccc1NC(=O)c1ccc(CNc2nccc(-c3cccnc3)n2)cc1 [Mocetinostat (MGCD0103)] | 0.44
COc1c2c(cc3oc(COC4OC(CO)C(O)C(O)C4O)cc(=O)c13)OC(C(C)(C)O)C2 (stereo unspecified) [Prim-o-glucosylcimifugin] | 91.8
CN(CCOc1ccc(CC2SC(=O)NC2=O)cc1)c1ccccn1 (stereo unspecified) [Rosiglitazone (Avandia)] | 94
CC(C)CC(=O)Nc1n[nH]c2c1CN(C(=O)C1CCN(C)CC1)C2(C)C | 8.45
CC1(C)[C@@H](O[C@H]2O[C@H](C(=O)O)[C@@H](O)[C@H](O)[C@H]2O[C@@H]2O[C@H](C(=O)O)[C@@H](O)[C@H](O)[C@H]2O)CC[C@]2(C)[C@H]3C(=O)C=C4[C@@H]5C[C@@](C)(C(=O)O)CC[C@]5(C)CC[C@@]4(C)[C@]3(C)CC[C@@H]12 [Ammonium Glycyrrhizinate (AMGZ)] | 112
CCC(=O)Nc1cccc(Oc2nc(Nc3ccc(N4CCN(C)CC4)cc3OC)ncc2Cl)c1 | 61.2
C[C@]12CC[C@@H]3c4ccc(O)cc4CC[C@H]3[C@@H]1C[C@@H](O)[C@@H]2O [Estriol] | 91
COC(=O)N[C@H](C(=O)N1CCC[C@H]1c1ncc(-c2ccc(-c3ccc(-c4cnc([C@@H]5CCCN5C(=O)[C@@H](NC(=O)OC)C(C)C)[nH]4)cc3)cc2)[nH]1)C(C)C [Daclatasvir Digydrochloride] | 78.2
O=C(/C=C\n1cnc(-c2cc(C(F)(F)F)cc(C(F)(F)F)c2)n1)NNc1cnccn1 [Selinexor (KPT-330)] | 6.48
C[C@@H]1O[C@@H](OC[C@H]2O[C@@H](Oc3c(-c4ccc(OCCO)c(OCCO)c4)oc4cc(OCCO)cc(O)c4c3=O)[C@H](O)[C@@H](O)[C@@H]2O)[C@H](O)[C@H](O)[C@H]1O [Troxerutin] | 91.5
O=C1c2c(O)cc(O)cc2OC(c2ccc(O)c(O)c2)C1O (stereo unspecified) [Taxifolin (Dihydroquercetin)] | 93.5
COc1cc2oc(-c3ccc(O)cc3)cc(=O)c2c(O)c1[C@@H]1O[C@H](CO)[C@@H](O)[C@H](O)[C@H]1O[C@@H]1O[C@H](CO)[C@@H](O)[C@H](O)[C@H]1O [Spinosin] | 99.2
O=C(CCNC(=O)c1ccc(OC(F)(F)F)cc1)N[C@@H]1CCCc2ccccc21 | 93.8
O=C1Nc2ccc(I)cc2C1=Cc1cc(Br)c(O)c(Br)c1 | 86.7
NC(=O)/C(=C/n1cnc(-c2cc(C(F)(F)F)cc(C(F)(F)F)c2)n1)c1cncnc1 | 1.55
